Compound activity (PubChem BioAssay)
Rows were chosen to be rich in hits. Some 10% of all compounds tested hit in one or more screens of this group.
MCF10A rereplic = induces DNA re-replication in MCF 10a normal breast cells | MCF 10A DNA re-replication, Hoechst nuclear intensity, 48 h | Potency, µM (highest dose often 46.1 µM), for inactives: at the top dose activity, positive = re-replication, hits mostly activators | 350,000 tested, 2.9% active; note: % of control where 0% means no effect; nearly all actives have a fitted effect of over 50% in size
Gal4-VP16 FLuc = Gal4-VP16 reporter inhibition counter-screen. Drosophila S2 Gal4-VP16 UAS-luciferase, luminescence, 20 h. AID 2546. 310,000 tested, 3.5% active. Potency, µM (highest dose often 53.6 µM), for the others: at the highest dose activity, negative = inhibition, most hits filed as inhibitors;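 note: Gal4-VP16 expression switched on by copper sulfate through the metallothionein promoter; % is set by controls: 0 for no effect and ±100 for the full control effect; nearly all actives have a fitted effect of over 50% in size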
RORg inh = blocks mouse ROR gamma transcriptional activity; P51450; Drosophila S2 Gal4-RORgamma UAS-luciferase reporter, 20 h; Potency, µM (doses to about 53.6 µM), for the others: at the top dose activity change, negative = inhibition, most hits filed as inhibitors; 310,000 tested, 5.4% active; note: % is set by controls: 0 for no effect and ±100 for the full control effect; nearly all actives have a fitted effect of over 60% in size
Target sequence (P51450 whole entry, looked up, the tested form may be a part): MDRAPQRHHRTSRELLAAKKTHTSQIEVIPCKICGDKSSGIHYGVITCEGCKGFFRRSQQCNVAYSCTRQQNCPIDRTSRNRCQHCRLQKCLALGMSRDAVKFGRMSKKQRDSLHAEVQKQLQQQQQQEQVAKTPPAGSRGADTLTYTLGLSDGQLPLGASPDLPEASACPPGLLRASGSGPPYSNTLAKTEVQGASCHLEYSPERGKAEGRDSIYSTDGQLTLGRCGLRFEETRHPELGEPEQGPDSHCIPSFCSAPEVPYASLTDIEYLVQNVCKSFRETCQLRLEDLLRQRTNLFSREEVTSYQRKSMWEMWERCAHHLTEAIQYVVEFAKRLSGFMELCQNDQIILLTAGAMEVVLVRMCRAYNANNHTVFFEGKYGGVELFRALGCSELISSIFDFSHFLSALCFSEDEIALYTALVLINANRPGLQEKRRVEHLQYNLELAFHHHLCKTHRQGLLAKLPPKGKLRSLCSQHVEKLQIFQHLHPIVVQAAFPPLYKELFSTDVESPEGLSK
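Luminescence from a UAS-regulated Photinus luciferase reporter in stably transfected Drosophila Schneider cells is measured; decreased signal marks ROR gamma inhibition. Fusion expression is induced by 700 uM copper sulfate for 20 hr.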
ELG1 DNA repair = blocks ELG1-dependent DNA repair in HEK293T cells | Potency, µM (titrated, usually from 46.1 µM), without a hit: top-dose activity change, negative = inhibition, hits mostly inhibitors | 330,000 tested, 2.3% active | AID 504467 | HEK293T ELG1-luciferase reporter, luminescence, 16 h; DNA damage induced by 5-fluorouridine; note: % is set by controls: 0 for no effect and ±100 for the full control effect; nearly all actives have a fitted effect of over 55% in size
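Cells (2,000 per well) received 5-fluorouridine plus test compound or DMSO and were incubated 16 hr at 37 °C, 5% CO2. Luciferase activity was read by luminescence 30 min after ONE-Glo addition; signal suppression marked inhibition of damage-induced ELG1 function.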
SW480 rerep = induces DNA re-replication in SW480 colon adenocarcinoma cells | SW480 DNA re-replication, Hoechst DNA content imaging, 48 h | Potency, µM (highest dose often 46.1 µM), for the others: at the highest dose re-replication activation, hits mostly activators | 340,000 tested, 1.8% active; note: % of control where 0% means no effect; nearly all actives have a fitted effect of over 55% in size
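Compounds, transferred as 23 nL by pin tool, were incubated with cells for 48 hr; DNA content per nucleus was then quantified by Hoechst staining and fluorescence plate imaging.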
Starred values were filed as active, the others as inactive; u = inconclusive; x = no result shown; [ ] = dose if it differs, or a comment. Calls come from the whole dose curve; as a rule, active = well fitted curve in the direction sought with a large enough effect; inconclusive = small, poorly fitted or top-dose-only effect, or another doubt; inactive = no such curve, though single readings can be large; an effect the other way counts as inactive or inconclusive. Potency is the fitted concentration of half-maximal effect.

SMILES	MCF10A rereplic	Gal4-VP16 FLuc	RORg inh	ELG1 DNA repair	SW480 rerep
CSCCC1NC(=O)N(CC(=O)N2CCc3ccccc3C2)C1=O (centres undefined)	1.4%	x	x	9.4%	-13.2%
Cc1cc(SCc2ccc(C(F)(F)F)cc2)nc(=O)[nH]1	-2.1%	-5.1%	33.7%	6.6%	-2.9%
COc1ccc(C(C(=O)NCc2ccccc2)N(Cc2ccco2)C(=O)c2snc(C(N)=O)c2N)cc1 (centres undefined)	2.2%	1.9%	16.1%	20.6µM*	-0.5%
CC(C)n1c2ccccc2c2nc3ccccc3nc21	23.1µM*	2.1%	u	-13.4%	u
O=C(CSc1nc2c(c(=O)n1-c1ccccc1)SCC2)N1CCN(c2ccccc2)CC1	2.1%	1.2%	u	23.1µM*	-11.2%
CCOc1cc(S(=O)(=O)n2cc(-c3ccc(F)cc3)c(N)n2)cc(OCC)c1OCC	15.0%	8.5%	-32.3%	14.6µM*	u
Cc1cc(-c2ccc(S(=O)(=O)N3CCN(c4cccc(C)c4C)CC3)s2)on1	-10.4%	-10.7%	5.7%	u	-7.6%
CCN(CC)S(=O)(=O)c1ccc(Cl)c(NC(=O)COC(=O)c2ccc(O)cc2)c1	4.4%	-5.6%	23.0%	u	-0.2%
COC(=O)CNC(=O)C(Cc1ccccc1)NS(=O)(=O)c1ccc2c(c1)c(=O)n(C)c(=O)n2C (centres undefined)	16.5%	-4.6%	-20.6%	0.8%	6.3%
Cc1ccc(N=CC=C2OC(C)(C)C(C)(C)O2)cc1	16.4µM*	-9.6%	-15.1%	0.6%	0.82µM*
C/C(=N\NC(=O)c1cc2ccccc2cc1O)c1ccc2c(c1)OCO2	8.8%	u	15.8µM*	26.1%	3.2%
COc1ccc(CNC(=O)CN(c2ccccc2OC)S(=O)(=O)c2cccs2)cc1	-4.5%	x	x	u	-6.9%
CCC1S/C(=N/N=C/c2ccco2)N(Cc2ccc(F)cc2)C1=O (centres undefined)	9.0%	-0.3%	25.9%	u	1.4%
CCc1ccc(-c2cc(C(=O)N3N=C(C(F)F)CC3(O)C(F)F)c3ccccc3n2)cc1 (centres undefined)	9.2µM*	u	u	u	8.7%
COc1cccc(CNC(=O)CNC(=O)N2CC(=O)Nc3ccccc32)c1	u	5.8%	-12.7%	3.6%	-2.1%
C=CCC(C)(O)C#Cc1ccccc1 (centres undefined)	x	1.2%	-5.5%	x	x
CCOC(=O)C1CCN(C(=O)c2c(C)oc3c2C(=O)c2ccccc2C3=O)CC1	u	u	11.2µM*	u	11.6µM*
CCCSC(=S)c1c(C)[nH]n(-c2ccccc2)c1=O	17.0%	0.794µM*	0.316µM*	13µM*	u
CC[C@]12c3[nH]c4cc(-c5ccco5)ccc4c3CCN1C(=O)[C@@H](CC(=O)NCc1cccc(C(F)(F)F)c1)C[C@@H]2C(=O)N1CCN(C(=O)c2ccco2)CC1	18.9%	x	x	u	-3.6%[9.22 µM]
O=C(Nc1ccccc1)C1COc2ccccc2O1 (centres undefined)	2.6%	18.9%	33.8%	u	-0.5%
Cc1cccc(Nc2nc(-c3ccccc3)c(C(=O)Nc3cccnc3)s2)c1	23.1µM*	u	-12.2%	13µM*	16.4µM*
Cc1cc(/C=C2\SC(=S)N(C)C2=O)c(C)n1-c1ccc(O)cc1	u	0.631µM*	u	u	u
COc1ccc(NC(=O)CNC(=O)Cn2c(C)cc3ccccc3c2=O)cc1OC	u	-9.4%	17.4%	8.2µM*	u
Cc1cc(C)nc(-n2nc(C)cc2NC(=O)CNC(C)c2ccccc2)n1 (centres undefined)	-1.7%	-26.6%	1.58µM*	2.2%	3.8%
CCOC(=O)c1c(-c2ccc(OC)cc2)csc1NC(=O)COc1ccc2c(C)cc(=O)oc2c1	17.7%	u	-9.9%	u	-1.2%
Cc1ccc(NC(=S)NCC(C)C)cc1	3.2%	11.2µM*	10µM*	u	-44.8%
CC1C(=O)N(S(=O)(=O)c2ccc([N+](=O)[O-])cc2)[C@H]1c1ccc2ccccc2c1 (some centres undefined)	x	-8.9%	0.5%	x	x
COc1cc(/C=C2\C(=O)ON=C2c2ccccc2)cc(Cl)c1O	u	12.6µM*	u	11.5%	1.4%
CC(=O)N1c2ccc(S(=O)(=O)N3CCC(C(=O)NCc4ccccc4Cl)CC3)cc2CC1C (centres undefined)	-4.1%	-6.2%	32.6%	23.1µM*	1.8%
